Source: PubChem BioAssay AID1159580 (chemical genetic matrix, 2015)
Several values for one entry are separate records, joined by “and”; a condition that tells them apart may be missing. Equal entries are not always repeated. Screen size: about 5,500 compounds; about 2,000 (36%) were called active. Roughly 18% stayed inconclusive and do not appear here. No stated cut-off is given here; in the data, active means normalized growth mostly below about 0.91 (no sharp cut-off); inconclusive means no clear call, values can overlap the other calls; inactive means mostly above about 0.92. Some of the results follow.

Experiment: chemical genetic growth profiling, strain panel (AID 1159580);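 further: tested at 20 µM; growth read once vehicle control cultures reached saturation at 30 °C; 1 = growth at the plate median or of vehicle wells; lower values mean less growth of the strain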
Conditions: S. cerevisiae deletion strains, growth OD

Measured: normalized growth

C[C@]12CCC(=O)C=C1C=CC1C2CC[C@@]2(C)C1CC[C@@]2(O)CCC(=O)O (stereo partly specified)
inactive: locus YAL013W, strain DEP1, active compounds read low 1 | locus YAL021C, strain ccr4, active compounds read low 1.02 | locus YAL026C, strain drs2, active compounds read low 1.01 | locus YAL030W, strain snc1, active compounds read low 1.02 | locus YBL061C, strain skt5, active compounds read low 1.03 | locus YBR009C, strain hhf1, active compounds read low 0.997 | locus YBR021W, strain FUR4, active compounds read low 0.985 | locus YBR023C, strain chs3, active compounds read low 1.02 | locus YBR171W, strain sec66, active compounds read low 1.03 | locus YBR229C, strain ROT2, active compounds read low 0.991 | locus YBR231C, strain swc5, active compounds read low 1.01 | locus YBR279W, strain paf1, active compounds read low 1.03 | locus YCL011C, strain gbp2, active compounds read low 1.03 | locus YCL016C, strain dcc1, active compounds read low 1.01 | locus YCL029C, strain bik1, active compounds read low 0.963 | locus YCL069W, strain vba3, active compounds read low 1.04 | locus YCR088W, strain abp1, active compounds read low 1.03 | locus YDL005C, strain med2, active compounds read low 1.03 | locus YDL035C, strain GPR1, active compounds read low 1.02 | locus YDL040C, strain nat1, active compounds read low 1.04 | locus YDL074C, strain BRE1, active compounds read low 0.969 | locus YDL101C, strain DUN1, active compounds read low 0.982 | locus YDL134C, strain PPH21, active compounds read low 0.99 | locus YDL185W, strain tfp1, active compounds read low 0.982 | locus YDL192W, strain arf1, active compounds read low 0.997 | locus YDR001C, strain nth1, active compounds read low 1.01 | locus YDR069C, strain doa4, active compounds read low 1.01 | locus YDR101C, strain arx1, active compounds read low 0.98 | locus YDR137W, strain rgp1, active compounds read low 0.986 | locus YDR150W, strain NUM1, active compounds read low 1 | locus YDR159W, strain sac3, active compounds read low 0.982 | locus YDR162C, strain NBP2, active compounds read low 1 | locus YDR195W, strain ref2 1.02 | locus YDR297W, strain sur2, active compounds read low 1.02 | locus YDR318W, strain mcm21, active compounds read low 0.986 | locus YDR334W, strain swr1, active compounds read low 1.04 | locus YDR335W, strain msn5, active compounds read low 1.03 | locus YDR388W, active compounds read low 0.988 | locus YDR392W, strain spt3, active compounds read low 0.978 | locus YDR502C, strain sam2, active compounds read low 0.989 | locus YEL003W, strain gim4, active compounds read low 1.02 | locus YEL037C, strain rad23, active compounds read low 1.04 | locus YEL061C, strain CIN8 (second series), active compounds read low 1.02 | locus YEL061C, strain CIN8, active compounds read low 0.999 | locus YER015W, strain faa2, active compounds read low 1.04 | locus YER016W, strain bim1, active compounds read low 1 | locus YER110C, active compounds read low 0.986 | locus YER111C, strain swi4, active compounds read low 1.03 | locus YER155C, strain BEM2 (second series), active compounds read low 1.02 | locus YER155C, strain BEM2, active compounds read low 0.986 | locus YER167W, strain BCK2, active compounds read low 1.01 | locus YFR010W, strain ubp6, active compounds read low 1.04 | locus YGL078C, strain dbp3, active compounds read low 0.983 | locus YGL086W, strain mad1, active compounds read low 1 | locus YGL167C, strain pmr1, active compounds read low 1.02 | locus YGL173C, strain kem1, active compounds read low 1.01 | locus YGL227W, strain vid30, active compounds read low 1.01 | locus YGL240W, strain doc1, active compounds read low 0.968 | locus YGL248W, strain PDE1, active compounds read low 0.994 | locus YGL253W, strain hxk2, active compounds read low 1.03 | locus YGR078C, strain PAC10, active compounds read low 0.987 | locus YGR135W, strain pre9, active compounds read low 0.988 | locus YGR229C, strain SMI1, active compounds read low 1.03 | locus YGR252W, strain gcn5, active compounds read low 1.07 | locus YHR013C, strain ard1, active compounds read low 1.02 | locus YHR027C, strain rpn1, active compounds read low 1.02 | locus YHR030C, strain SLT2, active compounds read low 0.996 and 1.06 | locus YHR079C, strain IRE1 (second series), active compounds read low 0.991 | locus YHR079C, strain IRE1, active compounds read low 1.08 | locus YHR094C, strain hxt1, active compounds read low 0.993 | locus YHR129C, strain ARP1, active compounds read low 0.986 | locus YHR142W, strain chs7, active compounds read low 1.05 | locus YHR200W, strain rpn10, active compounds read low 0.984 | locus YIL066C, strain RNR3, active compounds read low 0.982 | locus YIL073C, strain SPO22, active compounds read low 0.975 | locus YIL125W, strain kgd1, active compounds read low 1.01 | locus YIR030C, strain dcg1, active compounds read low 0.991 | locus YJL092W, strain hpr5, active compounds read low 1.03 | locus YJL095W, strain BCK1 (second series), active compounds read low 1.03 | locus YJL095W, strain BCK1, active compounds read low 0.956 and 1.05 | locus YJL115W, strain asf1, active compounds read low 1.03 | locus YJL129C, strain trk1, active compounds read low 1.06 | locus YJL134W, strain LCB3, active compounds read low 0.997 | locus YJL154C, strain vps35, active compounds read low 1.01 | locus YJL164C, strain tpk1, active compounds read low 1.01 | locus YJL166W, strain qcr8, active compounds read low 0.996 | locus YJL168C, strain set2, active compounds read low 0.987 | locus YJL187C, strain SWE1 (second series), active compounds read low 0.971 | locus YJL187C, strain SWE1, active compounds read low 1.03 | locus YJR043C, strain POL32, active compounds read low 0.974 | locus YJR066W, strain TOR1, active compounds read low 0.976
